High-throughput results (PubChem BioAssay)
ALDH1A1 block: ALDH1A1 (human) enzyme inhibition; P00352; Purified ALDH1A1, NADH fluorescence, propionaldehyde substrate; Potency, µM (series often up to 75.3 µM), most hits filed as inhibitors; 220,000 tested, 7.3% active; AID 1030
HTT aggregate: reduces HttQ103-GFP aggregates in PC12 cells | PC12 HttQ103-GFP aggregates, Acumen cytometry, 40 h | Potency, µM (series often up to 46.1 µM), most hits filed as inhibitors | 220,000 tested, 1.1% active; active means well fitted curve in the direction sought with a large enough effect; inconclusive means small, poorly fitted or top-dose-only effect, or another doubt; inactive means no such curve, though single readings can be large; an effect the other way counts as inactive or inconclusive; further: nearly all actives have a fitted effect of over 60% in size
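Ecdysone-promoter PC12 model expressing HTT exon 1 Q103 fused to GFP, induced by tebufenozide at 100 nM final. Compounds titrated; aggregates sized 1–25 µm scored on a 488 nm laser cytometer.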
HPGD inh: blocks human HPGD enzyme activity; Potency, µM, usual class: inhibitors; 150,000 tested, 4.3% active; purified HPGD, NADH fluorescence kinetic, PGE2 substrate; AID 894; P15428
Target sequence (P15428 whole entry, looked up): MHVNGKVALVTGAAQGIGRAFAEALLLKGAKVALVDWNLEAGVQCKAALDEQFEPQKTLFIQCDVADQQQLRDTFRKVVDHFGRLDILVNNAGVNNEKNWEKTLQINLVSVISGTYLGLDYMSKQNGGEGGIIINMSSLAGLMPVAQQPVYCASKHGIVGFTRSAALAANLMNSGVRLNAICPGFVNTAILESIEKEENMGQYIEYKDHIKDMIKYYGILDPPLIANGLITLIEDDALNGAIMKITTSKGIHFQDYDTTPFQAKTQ
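NADH formation kinetics: reaction with 30 uM PGE2 and 1 mM NAD+ (final), 20 nM enzyme, Tris-HCl pH 8 with Tween 20, after 15 min compound preincubation at room temperature. Fluorescence change, last versus first of five reads.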
PNC inhibitor: inhibitors of perinucleolar compartment assembly. 140,000 tested, 3.1% active. activity change (PNC), negative = inhibition, % at 10 µM. PC3M PTB-GFP, PNC prevalence imaging, 16 h; stronger effect = lower value;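 active means readout at or below -70, meaning at least 70% loss of cells showing the perinucleolar compartment, a nuclear body marking cancer cells; inconclusive means readout between -30 and a set limit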
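PC3M cells stably expressing PTB-GFP, 750–1000 cells/well, treated 16 h at 37 °C with compound (23 nl of library stock), in duplicate. After paraformaldehyde fixation and Hoechst stain, imaged at 20x; PNC prevalence scored by image analysis.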
GoLoco inh red: blocks human Gai1 binding to RGS12 GoLoco peptide, red readout; P63096; 230,000 tested, 0.44% active; AID 880; Gai1:RGS12 GoLoco peptide FP, rhodamine, 10 min; Potency, µM (titrated, usually from 61.6 µM), usual class: inhibitors; active means well fitted inhibition curve with a large enough effect, not every such curve was filed as active; inactive means no such curve, though single readings can be large or run the other way; further: nearly all actives have a fitted effect of over 30% in size
Target sequence (P63096 whole entry, looked up): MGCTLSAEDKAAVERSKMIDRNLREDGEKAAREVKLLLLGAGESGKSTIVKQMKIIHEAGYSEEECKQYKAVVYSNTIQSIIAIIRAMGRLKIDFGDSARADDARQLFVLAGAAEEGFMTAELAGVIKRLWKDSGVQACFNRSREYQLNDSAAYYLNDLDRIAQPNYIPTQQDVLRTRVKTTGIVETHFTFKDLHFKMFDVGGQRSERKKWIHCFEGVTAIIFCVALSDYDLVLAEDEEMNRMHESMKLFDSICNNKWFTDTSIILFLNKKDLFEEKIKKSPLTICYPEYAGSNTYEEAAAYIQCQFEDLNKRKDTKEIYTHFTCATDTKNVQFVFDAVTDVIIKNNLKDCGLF
HTT cytoprotect: protects HTT-Q103 PC12 cells, measured by ATP; PC12 HTT-Q103 induced, cytoprotection, ATP luminescence, 40 h; Potency, µM (highest dose often 56.4 µM), hits mostly activators; 230,000 tested, 0.14% active; active means well fitted curve in the direction sought with a large enough effect; inconclusive means small, poorly fitted or top-dose-only effect, or another doubt; inactive means no such curve, though single readings can be large; an effect the other way counts as inactive or inconclusive; further: nearly all actives have a fitted effect of over 45% in size
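ATP quantification (ATPlite) reports survival of PC12 cells in which tebufenozide, 100 nM final, switches on Htt exon 1 with 103 glutamines linked to GFP; compounds are titrated.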
Numbers stand for hits; n = inactive; u = inconclusive; x = no result given; [ ] = remark or other dose. Most compounds without a hit are left out; they make up all but 11% or so of the library. Unless noted, the call rests on the fitted dose curve; in most records, active means well fitted inhibition curve with a large enough effect (not every such curve was filed as active); inconclusive means small, poorly fitted or top-dose-only effect, or another doubt; inactive means no such curve, though single readings can be large or run the other way.

SMILES	ALDH1A1 block	HTT aggregate	HPGD inh	PNC inhibitor	GoLoco inh red	HTT cytoprotect
O=Cc1cn(Cc2c(F)cccc2Cl)c2ccccc12	3.2µM	u	x	x	n	n
Cc1cc(/C=C2/C(=O)NC(=O)N(Cc3ccco3)C2=O)c(C)n1-c1ccccc1	8.9µM	n	u	n	n	x
COc1ccc(N(CC(=O)Nc2cccc(SC)c2)S(C)(=O)=O)cc1Cl	14µM	n[9.22 µM]	u	u	n	n
O=C1NO[C@@H]2CN[C@@H](C(=O)O)[C@H]12	n	x	n	x	n	n
Cc1ccc2c(c1)CC1(CN2C)C(=O)NC(=O)N(c2cc(C)ccc2C)C1=O (centres undefined)	1.78µM	n	n	n	n	n
Cc1ccc(OCC(=O)N2CCN(Cc3ccc4c(c3)OCO4)CC2)cc1	25µM	n	x	x	n	n[10 µM]
O=C(O)CSCC(=O)O	n[13.5 µM]	x	n	x	n[14.2 µM]	n[10 µM]
c1ccc2c(CNC3CCCCC3)c[nH]c2c1	n	11µM	n	n	n	n
CC(C)C(=O)c1cn(Cc2ccccc2C#N)c2ccccc12	n	n	n	n	n	n[0.074 µM]
COc1cccc(CCNCc2c(F)cccc2F)c1	10µM	n	x	x	n	n[10 µM]
N#CC(C#N)=Cc1ccc(N2CCOCC2)cc1	x	n[9.22 µM]	x	x	n	n[10 µM]
N#CC(C#N)=Cc1cccnc1	3.16µM	n	x	x	n	n
O=S(=O)(NCCO)c1cc[c]([Sb])cc1	n[13.5 µM]	x	n	x	n[14.2 µM]	x
Clc1ccc(C2=CCC[C@H]3CC[C@@H]2N3)cn1	10µM	x	n	x	n	n
CC1CC(=O)O1 (centres undefined)	n	x	n	x	n	n
O=c1[nH]c(=S)n(Cc2ccc(F)cc2)c(O)c1C=NCC1CCCO1 (centres undefined)	u	n[9.22 µM]	28.2µM	u	n	n
COC(=O)CSc1nc2sc3c(c2c(=O)n1C1CCCCC1)CCN(C)C3	u	n[9.22 µM]	u	u	n	n
COc1ccc(OC)c(N2C(=O)NC(=O)C3(Cc4cc(C)ccc4N(C)C3)C2=O)c1 (centres undefined)	u	n	n	n	n	n
O=[N+]([O-])c1ccc(N2CCNCC2)c2ncccc12	n	n	n	n	n	n[10 µM]
C[C@@]12CC[C@H]3[C@@H](CCC4=CC(=O)CC[C@]43C)[C@H]1CC[C@H]2C(=O)CO	5µM	n	n	x	n	n
Cc1ccc(C(c2nnnn2Cc2ccccc2)N2CC=C(c3ccc(F)cc3)CC2)cc1 (centres undefined)	7.94µM	n	n	n	n	n
Fc1ccc(NC2=NCCS2)cc1Cl	n	n	12.6µM	n	n	n
CCC(C)C1N=C(c2ccccc2)c2cc(Cl)ccc2N(CC(=O)NCc2ccco2)C1=O (centres undefined)	n	n	n	n	n	n
N#CC(C#N)=Cc1cc(O)c(O)c(O)c1	28µM	n	u	x	n	n
CCOC(=O)c1sc(/N=C/c2c(O)n(-c3ccccc3)c(=O)[nH]c2=O)c(C#N)c1C	11.2µM	n[1.84 µM]	25.1µM	n	n	n
SMILES	ALDH1A1 block	HTT aggregate	HPGD inh	PNC inhibitor	GoLoco inh red	HTT cytoprotect
O=[N+]([O-])c1ccc2c3c(cccc13)CC2	3.2µM	x	n	x	n	u
CCN(CC)c1ccc(/C=C2/C(=O)NC(=O)N(Cc3ccco3)C2=O)cc1	0.56µM	n	10µM	n	n	n[10 µM]
COc1ccc(OCC(=O)N2CCN(C(C)C)CC2)cc1	u	n	n	-100	n	n[10 µM]
CCOP(=O)(Cc1cc(C(=O)CC)c(C)o1)OCC	x	0.01µM	x	x	n	x
CC1Cc2ccccc2N1C(=O)COC(=O)c1ccc(Cl)nc1 (centres undefined)	u	n	x	x	n	n
O=[N+]([O-])c1ccc(N2CCCC2)c2ccncc12	n	22µM	x	x	n	n
C=CC(C)=O	20µM	x	n	x	n	n
O=C(NC1CCCCCC1)c1ccc[nH]c1=S	u	u	x	x	n	n
CN(C)c1ccc(/C=C2/C(=O)NC(=O)N(Cc3ccco3)C2=O)cc1	1µM	n	10µM	n	n	n[10 µM]
CC(C)(COCC1CO1)COCC1CO1 (centres undefined)	n	x	n	x	n	n
CC(C)c1ccc(C(O)(C(=O)O)c2ccc(C(C)C)cc2)cc1	n[13.5 µM]	x	n	x	n[14.2 µM]	n[10 µM]
O=Cc1cn(Cc2ccccc2F)c2ccccc12	0.45µM	u	x	x	n	n
CN1C[C@H](CO)C=C2c3cccc4[nH]cc(c34)C[C@H]21	u	n[9.22 µM]	x	x	13µM	n[10 µM]
Cc1cccc2c1=NC(=O)/C(=C/c1c(O)[nH]c(=O)[nH]c1=O)C=2	0.501µM	n	u	n	n	n[10 µM]
COc1cccc(N2C(=O)NC(=O)C3(Cc4cc(C)ccc4N(C)C3)C2=O)c1 (centres undefined)	20µM	n	n	u	n	n
CN(C)C1C(=O)C(C(N)=O)C(=O)C2(O)C(=O)C3C(=O)c4c(O)cccc4C(C)(O)C3C(O)C12 (centres undefined)	n	n	u	x	n	n
NC(=S)c1cn(C2OC(CO)C(O)C2O)c2ncnc(N)c12 (centres undefined)	7.94µM	2.82µM	x	x	n	n[10 µM]
Nc1ccc([N+](=O)[O-])cc1[N+](=O)[O-]	n	x	n	x	n	n
CCCCCC1C(=O)O[C@H](C)[C@@H](NC(=O)c2cccc(NC=O)c2O)C(=O)OC(C)C1OC(=O)CC(C)C (some centres undefined)	n	x	u	x	n	x
NC(=O)CN1C[C@@H](O)CC1=O	x	x	x	x	x	n[1.9 µM]
CCOP(=S)(OCC)Oc1cc(C)oc(=O)c1Cl	1µM	n[9.22 µM]	x	x	n	n[10 µM]
Cc1ccc(/C=C2\C(=O)NC(=O)N(CC3CCCO3)C2=O)s1 (centres undefined)	x	n[9.22 µM]	x	x	n	n[10 µM]
CCn1nc(-c2cccs2)nc2c(=O)n(C)c(=O)nc1-2	u	17.8µM	n	u	n	n[10 µM]
CCN(CC)c1ccc(/C=C2\C(=O)NC(=O)N(CC3CCCO3)C2=O)cc1 (centres undefined)	0.25µM	n	25µM	u	n	n[10 µM]
